Hit rate of the full screen: of about 39,000 compounds, about 3,300 (8.5%) were called active. Only a selection was taken, and actives are over-represented in it overall.
Test system: HepG2
Assay: cytotoxicity call (relative viability < 0.9)
Details: 10 µM

Structure (SMILES) | cytotoxicity call
C[C@@H]1CN([C@@H](C)CO)C(=O)Cc2cc(NC(=O)c3ccncc3)ccc2O[C@@H]1CN(C)Cc1ccc2c(c1)OCO2 | inactive
N#CCC(=O)Nc1ccncc1 | inactive
O=C1O[C@H](c2ccccc2)[C@H](c2ccccc2)N2[C@H]1[C@@H](C(=O)O)[C@]1(C(=O)Nc3ccc(C#CC4=CCCCC4)cc31)[C@H]2C1CCCCC1 | active
C[C@@H]1CCCCO[C@H](CN(C)S(=O)(=O)c2ccc(Cl)cc2)[C@@H](C)CN([C@H](C)CO)C(=O)c2cc(NC(=O)NC3CCCCC3)ccc2O1 | inactive
Cc1noc(C)c1S(=O)(=O)Nc1ccc2c(c1)C(=O)N([C@@H](C)CO)C[C@H](C)[C@@H](CN(C)Cc1ccc(C(F)(F)F)cc1)OCCCC[C@@H](C)O2 | inactive
C[C@@H]1CN([C@H](C)CO)C(=O)c2cc(NC(=O)Nc3ccc(C(F)(F)F)cc3)ccc2O[C@@H](C)CCCCO[C@@H]1CN(C)Cc1ccc(Cl)c(Cl)c1 | inactive
Cn1cnc(S(=O)(=O)N2C[C@@H](O)COC[C@@H]3O[C@H](CC(=O)NCc4cc(F)cc(F)c4)CC[C@H]32)c1 | inactive
C[C@@H]1CN([C@H](C)CO)C(=O)Cc2cc(NC(=O)Nc3ccc(C(F)(F)F)cc3)ccc2O[C@@H]1CN(C)Cc1ccc(C(=O)O)cc1 | inactive
Cc1cn(CCC#N)c2ccccc12 | inactive
COc1cc(NS(C)(=O)=O)ccc1Nc1c2ccccc2nc2ccccc12 | active
COc1ccc(/C=C2/NC(=O)NC2=O)cc1 | inactive
COC(=O)C[C@@H]1C(=O)NCCN1C(=O)NS(=O)(=O)c1ccc(C)cc1 | inactive
Cc1ccc(S(=O)(=O)N[C@@H](Cc2ccccc2)C(=O)NCCn2cc(-c3cccc(/C=C/C(=O)NO)c3)nn2)cc1 | inactive
Cc1noc(C)c1S(=O)(=O)N(C)C[C@H]1OCCCC[C@H](C)Oc2ccc(NC(=O)Nc3ccc(C(F)(F)F)cc3)cc2C(=O)N([C@H](C)CO)C[C@@H]1C | inactive
O=C(N[C@H](c1ccc(F)cc1)c1ccc2ccccc2n1)C1CCN(Cc2ccc(Oc3ccccc3)cc2)CC1 | active
COC(=O)c1c2oc(c1C(=O)OC)C(=O)N[C@@H](Cc1ccccc1)Cn1cc(nn1)[C@H](Cc1ccccc1)NC(=O)N[C@@H](CO)CC2 | inactive
Cn1cnc(CCNC(=O)C[C@@H]2CC[C@@H]3[C@H](COC[C@@H](O)CN3C(=O)Nc3ccc(Cl)cc3)O2)c1 | inactive
COc1ccc(NC(=O)N(C)C[C@H]2OCCCC[C@H](C)Oc3ccc(NC(=O)C4CCCCC4)cc3C(=O)N([C@@H](C)CO)C[C@@H]2C)cc1 | inactive
O=C(C[C@H]1C=C[C@H](NC(=O)c2cnccn2)[C@H](CO)O1)NCc1ccccc1F | inactive
C[C@H]1CN([C@@H](C)CO)C(=O)Cc2cc(NC(=O)Nc3ccc4c(c3)OCO4)ccc2O[C@@H]1CN(C)Cc1ccc(C(F)(F)F)cc1 | inactive
Cc1ccc(S(=O)(=O)Nc2ccc3c(c2)C(=O)N([C@@H](C)CO)C[C@@H](C)[C@@H](CN(C)C(=O)C2CCCCC2)OCCCC[C@H](C)O3)cc1 | inactive
O=C(C[C@@H]1CC[C@H]2[C@@H](COC[C@@H](O)CN2C(=O)c2ccc3c(c2)OCO3)O1)NCCN1CCCCC1 | active
C[C@H](CO)N1C[C@H](C)[C@@H](CN(C)Cc2ccc(Cl)c(Cl)c2)OCCCC[C@H](C)Oc2ccc(NC(=O)C3CCCCC3)cc2C1=O | inactive

Structure (SMILES) | cytotoxicity call
CC(=O)O[C@@]1(C)C[C@@H](O)[C@@H]2C=CO[C@@H](O[C@@H]3O[C@H](CO)[C@@H](O)[C@H](O)[C@H]3O)[C@@H]21 | inactive
C[C@@H]1CCCCO[C@H](CN(C)Cc2ccccc2)[C@H](C)CN([C@H](C)CO)C(=O)c2cc(NC(=O)Nc3ccc(C(F)(F)F)cc3)ccc2O1 | active
Cc1noc(C)c1NC(=O)N(C)C[C@H]1Oc2c(NC(=O)c3cnccn3)cccc2C(=O)N([C@@H](C)CO)C[C@H]1C | inactive
COc1ccc(NC(=O)Nc2ccc3c(c2)C(=O)N([C@@H](C)CO)C[C@@H](C)[C@@H](CN(C)C(=O)C2CCCCC2)OCCCC[C@H](C)O3)cc1 | inactive
COc1ccc(CN(C)C[C@H]2OCCCC[C@H](C)Oc3ccc(NS(=O)(=O)c4ccc(Cl)cc4)cc3C(=O)N([C@@H](C)CO)C[C@@H]2C)cc1 | inactive
C[C@@H]1CCCn2nncc2COCCNC1=O | inactive
C[C@@H]1CN([C@H](C)CO)C(=O)c2cc(NC(=O)CCCN(C)C)ccc2O[C@@H]1CN(C)S(=O)(=O)c1cn(C)cn1 | inactive
CC(C)NC(=O)Nc1ccc2c(c1)C(=O)N([C@H](C)CO)C[C@@H](C)[C@@H](CN(C)Cc1ccc(-c3ccccc3)cc1)O2 | inactive
C[C@H]1CCCCO[C@H](CN(C)Cc2ccc(C(F)(F)F)cc2)[C@@H](C)CN([C@@H](C)CO)C(=O)c2cc(NC(=O)Nc3ccc(C(F)(F)F)cc3)ccc2O1 | active
O=S1(=O)CC[C@H](N2CCOCC2)C1 | inactive
C[C@H](CO)N1C[C@H](C)[C@@H](CN(C)Cc2ccc(C(F)(F)F)cc2)OCCCC[C@H](C)Oc2ccc(NS(=O)(=O)c3ccc(Cl)cc3)cc2C1=O | inactive
COc1cccc(c1)CN1CC[C@]2(CC1)CN([C@H](CO)c1c2c2ccc(cc2n1C)OC)C(=O)Nc1ccc(cc1)F | inactive
C[C@@H]1CN([C@@H](C)CO)C(=O)c2cc(NC(=O)NC3CCCCC3)ccc2O[C@@H]1CN(C)Cc1ccc(-c2ccccc2)cc1 | active
C[C@H](CO)N1C[C@H](C)[C@@H](CN(C)Cc2ccc(C(F)(F)F)cc2)Oc2c(NC(=O)NC3CCCCC3)cccc2C1=O | inactive
C[C@@H]1CN([C@H](C)CO)C(=O)c2cc(NC(=O)Nc3ccc4c(c3)OCO4)ccc2O[C@H]1CN(C)Cc1ccc(-c2ccccc2)cc1 | active
CC(C)CC#Cc1ccc2c(c1)O[C@H](CN(C)C(=O)C1CCOCC1)[C@@H](C)CN([C@@H](C)CO)S2(=O)=O | inactive
C=CC[C@@H](CC(=O)N(CCO)Cc1ccccc1)C(=O)N[C@H](COC(=O)[C@@H](CC=C)Cc1ccc(F)cc1)Cc1c[nH]c2ccccc12 | active
COc1ccccc1C(=O)Nc1ccc2c(c1)C(=O)N(C)[C@@H]1CC[C@@H](CC(=O)NCCc3ccncc3)O[C@H]1CO2 | inactive
C=CCC[C@@H](Cc1ccc(F)cc1)C(=O)OC[C@@H](Cc1c[nH]c2ccccc12)NC(=O)[C@@H](CC=C)CC(=O)N(CCO)Cc1ccccc1 | active
COc1cccc(S(=O)(=O)N2C[C@@H](O)COC[C@@H]3O[C@H](CC(=O)NCCCN4CCOCC4)CC[C@H]32)c1 | inactive
C[C@@H]1CN([C@H](C)CO)S(=O)(=O)c2ccc(C#C[C@@H](C)O)cc2O[C@H]1CN(C)C(=O)c1ccccc1 | inactive
CN1C(=O)c2cc(NC(=O)C3CCOCC3)ccc2OC[C@H]2O[C@H](CC(=O)NCCc3ccncc3)CC[C@@H]21 | inactive

From the antibiotic and cytotoxicity screens of Wong et al. (2023)
